# Measured values taken from PMC6212790, “How bacterial xenogeneic silencer rok distinguishes foreign from self DNA in its resident genome”.
# Whole data set: some 33,000 sequences, median “e-score” near -0.037, cut for the highest 2% near 0.34. What follows is part of a selection rich in the highest values, with near analogues and random picks from the rest.
# Target: T1, GST-Rok (full length) (Bacillus subtilis subsp. subtilis str. …, UniProt O34857 1-191)
# T1 sequence: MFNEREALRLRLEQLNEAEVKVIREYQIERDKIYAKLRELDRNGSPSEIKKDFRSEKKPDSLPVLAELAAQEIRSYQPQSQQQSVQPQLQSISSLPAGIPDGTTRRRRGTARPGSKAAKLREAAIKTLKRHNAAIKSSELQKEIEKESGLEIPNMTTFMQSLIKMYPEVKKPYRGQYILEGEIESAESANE
# Assay: protein binding microarray; Rok is a gene silencer of Bacillus subtilis; high values mean tight binding
# Conditions: protein: recombinant; tags: GST (pTH5325, pDEST15-Magic modified); dsDNA, one strand shown
# In short: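 Each has a 25-mer constant primer and a 35-mer variable part from a de Bruijn sequence of order 10, covering every non-palindromic 8-mer at least 32 times (palindromic 16). Preference for each 8-mer is given as a rank-based, unitless enrichment score (E-score). Its range runs from 0.5 (most favored) to −0.5 (most disfavored).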
row,Sequence,binding signal [E-score]
1,GCCGTTAA,-0.0418
2,AACCGGTA,0.274
3,AACGTAGA,0.17
4,AGAGCACA,-0.114
5,ACCCGCAG,-0.2
6,AGCCGTGC,-0.157
7,TATTGCAA,0.253
8,ATTTTTAC,0.335
9,CTACTATC,0.323
10,CTTCGAAA,-0.139
11,AGTTTTAC,0.301
12,GGTATATA,0.386
13,GTAAATAC,0.352
14,GAGCTACA,0.0398
15,ATATCCTA,0.36
16,AATACTAG,0.341
17,AGTAGATG,0.283
18,CATAGTAA,0.271
19,ACAAGAAA,-0.0731
20,AACTATAG,0.331
21,AATCTATC,0.377
22,ATCTAGCA,0.339
23,AAATTACG,0.194
24,AGGCAAGC,-0.186
25,AACAGTAA,0.294

row,Sequence,binding signal [E-score]
1,ATGTTATA,0.35
2,CATATAGA,0.133
3,ATTTCTAC,0.408
4,CTGGTAGA,0.335
5,ATGAATTA,0.353
6,TGGTATAA,0.349
7,AGTAAATG,0.19
8,GGCAGTAC,-0.0236
9,AAATATGC,0.223
10,CGTAGTAA,0.198
11,CTAGTAAA,0.328
12,TAGTCTGA,0.148
13,AGGAATTC,-0.159
14,ATTTATAG,0.398
15,AAAAGCGC,-0.0281
16,AAATTACC,0.347
17,ACATGTAT,0.167
18,CACTACTG,-0.0214
19,TGTTAACA,0.207
20,ACGTGGGC,-0.0245
21,ACTAGATC,0.327
22,AGCCCGTG,-0.00226
23,AATTAAGG,0.158
24,CTACCTAA,0.22
25,TATCAATA,0.343

row,Sequence,binding signal [E-score]
1,GCTGGCAC,-0.181
2,ACTATTAG,0.244
3,AACAAATA,0.295
4,ACTACCAA,0.305
5,ACAATTCT,0.149
6,AATGGTAG,0.398
7,CAGTTTCA,-0.0996
8,TTGGTAAA,0.217
9,CTTGTTTC,0.0903
10,CAGTACTA,0.279
11,AGAGCTGC,-0.0428
12,GATAGCGA,0.106
13,GTTTTATA,0.141
14,AGGAAGTG,-0.139
15,GCTAACGA,0.123
16,AGCGGGGA,-0.076
17,GTGCTATA,0.147
18,ACGCGAAA,-0.0244
19,CTAGTTTC,0.413
20,ATAGGTGA,0.0572
21,ATGTACAA,0.311
22,CTAGTTCA,0.152
23,CCGATATA,0.297
24,AGCTGCTC,-0.187
25,AAAATATG,0.278

row,Sequence,binding signal [E-score]
1,AATAATGC,0.352
2,CGTTTTAA,0.191
3,CAATTACC,0.133
4,AGTAGTTA,0.434
5,CAGCCCGG,-0.158
6,GAACTAGC,0.176
7,CTATTAAA,0.116
8,CGAGTTAA,0.153
9,AAATTCTT,0.0789
10,AAACTACC,0.475
11,AAACTATA,0.396
12,GATACCTA,0.34
13,ACTAACTC,0.12
14,ACCATAGT,0.207
15,TCCTACAA,0.0302
16,ACGGTTAG,-0.0112
17,GTGACAAC,-0.0442
18,ATTGCCGG,-0.0899
19,GTGCCAAA,-0.127
20,AATTTACG,0.292
21,ATATCGAT,0.316
22,ATACGGTG,0.0458
23,TCTATAGA,0.36
24,CAGTTACA,0.24
25,GCTATACA,0.201

row,Sequence,binding signal [E-score]
1,GAACTTCA,0.0379
2,GTATAGTA,0.316
3,AACACCGT,0.146
4,CGTGATAA,0.124
5,GCAACCAC,0.0207
6,CCTCAGTA,0.0795
7,ATGTCGCG,-0.0435
8,ATGTAAAA,0.295
9,CTCACTGC,0.0486
10,ACTAGAGA,-0.0107
11,CAAGAAAA,-0.0182
12,ATAAATAC,0.276
13,ACTTGTAA,0.168
14,ACCTACTG,0.295
15,CAATATAC,0.34
16,AACATAAG,0.23
17,TCTAGTCA,0.183
18,ATTTATTG,0.348
19,CCGACTAA,0.0388
20,TAAATTTA,0.361
21,GAGCCCAA,-0.192
22,AGAAACTA,0.412
23,ATATACCG,0.385
24,TGCTTGAA,-0.0266
25,CGTCCTAA,-0.0629

row,Sequence,binding signal [E-score]
1,CTAGCTAA,0.133
2,ATATTTTG,0.297
3,ACCTTAGA,0.00282
4,GCCGCTCA,-0.181
5,GAGGTAGA,0.296
6,AGATATAC,0.238
7,ACTACCAC,0.347
8,GACAACTA,0.333
9,AATAAGGC,-0.0153
10,ACCCTCGC,-0.0467
11,ATTTTATG,0.251
12,ATACAATA,0.359
13,GTTACGTA,0.169
14,CTGTACCA,-0.0416
15,ATGTAGAC,0.257
16,CGGCTATC,-0.0522
17,CCTAATTA,0.228
18,GCTAGATA,0.342
19,AGTAGACA,0.0413
20,GCATGTTA,0.0472
21,TAAACTAA,0.288
22,ATATTTAG,0.287
23,AGTGATAA,0.145
24,ATGTACAT,0.409
25,GGTAGTAC,0.339

row,Sequence,binding signal [E-score]
1,ACTACCAG,0.238
2,CACCTATA,0.214
3,ATAGACTA,0.186
4,CACGTTGA,0.088
5,AATGTATA,0.388
6,CTATACAA,0.296
7,AGACTACT,0.209
8,AAATCCAT,0.193
9,ATACCATC,0.198
10,ACATTGGT,0.186
11,TAATTCCA,0.213
12,GAAACTAA,0.244
13,CCATGTAC,0.193
14,GCTTTTTA,0.157
15,GACTACTC,0.132
16,ATCTACAC,0.348
17,TGTACTAA,0.0689
18,GTTCTACA,0.265
19,GGTAGTTA,0.413
20,CTAACTAA,0.29
21,AGTACTGG,0.156
22,CTCTATTC,0.00987
23,ATATATCA,0.398
